For 15 molecules, binding signal results are on record in publication PMC12864922, “TDP-43 directly inhibits mRNA accumulation in neurites through modulation of mRNA stability”.

Sequences and labels used below:
B1: ENSMUSG00000028439.112|Fam219a|120:124 (ssRNA)
RNA: GGGAGUUCUACAGUCCGACGAUCGCUUCGAUAUCCGCAUGCUACAAAGGGAUACUGUCUCUCCAUUAGAUAACUCCUUCCACUGUCUCCCUCCCCCGCUUUCUUACUUUCUGAGGGUUGGGAAGGUAAGAUGGGCCUUAGAGAGAAGCCAGGUUUGGGGAUGCAUACACCUGUUCUCACCGGUCUCUAACCAGUGCAUCUGUCUCUCUGCCUCAUCCCCACACCGCCCUGCCACCCCCAGUCUUCUGUCUAUUGGUUCCAGGCUGGAAGCAAGAGAUAAGGCUGGCCUCCUGUGCCCCAUUGCCUCUUGCGGUCGCACUAGUGUGGAAUUCUCGGGUGUCAAGG
B2: ENSMUSG00000031028.669|Tub (ssRNA)
RNA: GGGAGUUCUACAGUCCGACGAUCGCUUCGAUAUCCGCAUGCUAAUUUCUCUAGCUGAGAGCACACUUAGCCAGUUUUCACGCCUAGAACAUAUAUGUCGAUUUGCACAUGAUUGUCUUUUCCUAUUUUGGAGUGGUCAGACAUUUUAUUUUUGUUCAAAAUUAUCUGGAGUUUUAGACAAACUUGCAAAACUGUGCUUUUAUUAAGUGACUUUUUGAAUAAACUUUUUGGUAUUCUGAAGCAAAUGUAUUUAUUUAUUGGUAUGUGCAAUGACAAACUUGGUAUUUUCCCAUAAUGACAUUAUCUCUUGCGGUCGCACUAGUGUGGAAUUCUCGGGUGUCAAGG
B3: ENSMUSG00000061578.833|Ksr2 (ssRNA)
RNA: GGGAGUUCUACAGUCCGACGAUCGCUUCGAUAUCCGCAUGCUACUCACAGUUUCAAAGGGCUCAGUCCAUAGCUGCCUGACUCUGUGUUUCUAGGCCUUUCUUGAGGCAAGUGUUCAUCAUGAUAGUGUGAGGGUGAGGAGGAGUUUCUUCAUGGCAAACAGGAAGCAAAGAGCAAUACAGGAAAAGGUCAGGGGUGAGAUGUGUCAUUGCCACUUCCUCCAGCUAGGACCUUUGAGCAUCACAUUGUGAAGCCAUCCAGGGACUUGGGGGUUAGGUCAGAGGUAUCAAUACAUCUCCGGAAACUCUUGCGGUCGCACUAGUGUGGAAUUCUCGGGUGUCAAGG
B4: ENSMUSG00000061578.1473|Ksr2 (ssRNA)
RNA: GGGAGUUCUACAGUCCGACGAUCGCUUCGAUAUCCGCAUGCUAUAUGUGAAUAAAUGGAUGGAUGGAUGGAUUGAUUUGUGAAUGAAUGGAUGAAUGGAUGGGUAGGUGGGUGGAUGCAUAGGCAAGUAGAUGAAUGAAUAUGUGGGUAGAAGGGUGAGUGGGUGGAUGAAUGGAUGGAUAGGUUGGUAGGUUAAUGUAUUCGUGGAUGGGUGAAUGGAUGGAUGGAUAGAUAGAUGGGAAGGUGGAUGGACAGAUGGAUGGAUGGAUAGAUAGAUGGACAGGUGGUUGGUGGAUAAAUGAGUCUCUUGCGGUCGCACUAGUGUGGAAUUCUCGGGUGUCAAGG
B5: ENSMUSG00000061578.1460|Ksr2 (ssRNA)
RNA: GGGAGUUCUACAGUCCGACGAUCGCUUCGAUAUCCGCAUGCUAGAUGGAUGAAUGGAUGGGUAGGUGGGUAGAUAGGUAUAUGAAUGAAUGGAUGAAUGGAUGGGUGAAUGGAUGGAUAGGUAUGUGAAUAAAUGGAUGGAUGGAUGGAUUGAUUUGUGAAUGAAUGGAUGAAUGGAUGGGUAGGUGGGUGGAUGCAUAGGCAAGUAGAUGAAUGAAUAUGUGGGUAGAAGGGUGAGUGGGUGGAUGAAUGGAUGGAUAGGUUGGUAGGUUAAUGUAUUCGUGGAUGGGUGAAUGGAUGGAUGCUCUUGCGGUCGCACUAGUGUGGAAUUCUCGGGUGUCAAGG
B6: ENSMUSG00000061578.1472|Ksr2 (ssRNA)
RNA: GGGAGUUCUACAGUCCGACGAUCGCUUCGAUAUCCGCAUGCUAGAUAGGUAUGUGAAUAAAUGGAUGGAUGGAUGGAUUGAUUUGUGAAUGAAUGGAUGAAUGGAUGGGUAGGUGGGUGGAUGCAUAGGCAAGUAGAUGAAUGAAUAUGUGGGUAGAAGGGUGAGUGGGUGGAUGAAUGGAUGGAUAGGUUGGUAGGUUAAUGUAUUCGUGGAUGGGUGAAUGGAUGGAUGGAUAGAUAGAUGGGAAGGUGGAUGGACAGAUGGAUGGAUGGAUAGAUAGAUGGACAGGUGGUUGGUGGAUAACUCUUGCGGUCGCACUAGUGUGGAAUUCUCGGGUGUCAAGG
B7: ENSMUSG00000061578.1462|Ksr2 (ssRNA)
RNA: GGGAGUUCUACAGUCCGACGAUCGCUUCGAUAUCCGCAUGCUAGAUGGGUAGGUGGGUAGAUAGGUAUAUGAAUGAAUGGAUGAAUGGAUGGGUGAAUGGAUGGAUAGGUAUGUGAAUAAAUGGAUGGAUGGAUGGAUUGAUUUGUGAAUGAAUGGAUGAAUGGAUGGGUAGGUGGGUGGAUGCAUAGGCAAGUAGAUGAAUGAAUAUGUGGGUAGAAGGGUGAGUGGGUGGAUGAAUGGAUGGAUAGGUUGGUAGGUUAAUGUAUUCGUGGAUGGGUGAAUGGAUGGAUGGAUAGAUAGAUGCUCUUGCGGUCGCACUAGUGUGGAAUUCUCGGGUGUCAAGG
B8: ENSMUSG00000061578.1467|Ksr2 (ssRNA)
RNA: GGGAGUUCUACAGUCCGACGAUCGCUUCGAUAUCCGCAUGCUAUGAAUGGAUGAAUGGAUGGGUGAAUGGAUGGAUAGGUAUGUGAAUAAAUGGAUGGAUGGAUGGAUUGAUUUGUGAAUGAAUGGAUGAAUGGAUGGGUAGGUGGGUGGAUGCAUAGGCAAGUAGAUGAAUGAAUAUGUGGGUAGAAGGGUGAGUGGGUGGAUGAAUGGAUGGAUAGGUUGGUAGGUUAAUGUAUUCGUGGAUGGGUGAAUGGAUGGAUGGAUAGAUAGAUGGGAAGGUGGAUGGACAGAUGGAUGGAUGGACUCUUGCGGUCGCACUAGUGUGGAAUUCUCGGGUGUCAAGG
B9: ENSMUSG00000061578.1458|Ksr2 (ssRNA)
RNA: GGGAGUUCUACAGUCCGACGAUCGCUUCGAUAUCCGCAUGCUAGAAUGAAUGGAUGAUGGAUGAAUGGAUGGGUAGGUGGGUAGAUAGGUAUAUGAAUGAAUGGAUGAAUGGAUGGGUGAAUGGAUGGAUAGGUAUGUGAAUAAAUGGAUGGAUGGAUGGAUUGAUUUGUGAAUGAAUGGAUGAAUGGAUGGGUAGGUGGGUGGAUGCAUAGGCAAGUAGAUGAAUGAAUAUGUGGGUAGAAGGGUGAGUGGGUGGAUGAAUGGAUGGAUAGGUUGGUAGGUUAAUGUAUUCGUGGAUGGGUGCUCUUGCGGUCGCACUAGUGUGGAAUUCUCGGGUGUCAAGG
B10: ENSMUSG00000061578.1468|Ksr2 (ssRNA)
RNA: GGGAGUUCUACAGUCCGACGAUCGCUUCGAUAUCCGCAUGCUAGAUGAAUGGAUGGGUGAAUGGAUGGAUAGGUAUGUGAAUAAAUGGAUGGAUGGAUGGAUUGAUUUGUGAAUGAAUGGAUGAAUGGAUGGGUAGGUGGGUGGAUGCAUAGGCAAGUAGAUGAAUGAAUAUGUGGGUAGAAGGGUGAGUGGGUGGAUGAAUGGAUGGAUAGGUUGGUAGGUUAAUGUAUUCGUGGAUGGGUGAAUGGAUGGAUGGAUAGAUAGAUGGGAAGGUGGAUGGACAGAUGGAUGGAUGGAUAGAUACUCUUGCGGUCGCACUAGUGUGGAAUUCUCGGGUGUCAAGG
B11: ENSMUSG00000061578.1471|Ksr2 (ssRNA)
RNA: GGGAGUUCUACAGUCCGACGAUCGCUUCGAUAUCCGCAUGCUAUGGAUGGAUAGGUAUGUGAAUAAAUGGAUGGAUGGAUGGAUUGAUUUGUGAAUGAAUGGAUGAAUGGAUGGGUAGGUGGGUGGAUGCAUAGGCAAGUAGAUGAAUGAAUAUGUGGGUAGAAGGGUGAGUGGGUGGAUGAAUGGAUGGAUAGGUUGGUAGGUUAAUGUAUUCGUGGAUGGGUGAAUGGAUGGAUGGAUAGAUAGAUGGGAAGGUGGAUGGACAGAUGGAUGGAUGGAUAGAUAGAUGGACAGGUGGUUGGUCUCUUGCGGUCGCACUAGUGUGGAAUUCUCGGGUGUCAAGG
B12: ENSMUSG00000061578.1470|Ksr2 (ssRNA)
RNA: GGGAGUUCUACAGUCCGACGAUCGCUUCGAUAUCCGCAUGCUAGGUGAAUGGAUGGAUAGGUAUGUGAAUAAAUGGAUGGAUGGAUGGAUUGAUUUGUGAAUGAAUGGAUGAAUGGAUGGGUAGGUGGGUGGAUGCAUAGGCAAGUAGAUGAAUGAAUAUGUGGGUAGAAGGGUGAGUGGGUGGAUGAAUGGAUGGAUAGGUUGGUAGGUUAAUGUAUUCGUGGAUGGGUGAAUGGAUGGAUGGAUAGAUAGAUGGGAAGGUGGAUGGACAGAUGGAUGGAUGGAUAGAUAGAUGGACAGGUGCUCUUGCGGUCGCACUAGUGUGGAAUUCUCGGGUGUCAAGG
B13: ENSMUSG00000061578.1475|Ksr2 (ssRNA)
RNA: GGGAGUUCUACAGUCCGACGAUCGCUUCGAUAUCCGCAUGCUAUGGAUGGAUGGAUGGAUUGAUUUGUGAAUGAAUGGAUGAAUGGAUGGGUAGGUGGGUGGAUGCAUAGGCAAGUAGAUGAAUGAAUAUGUGGGUAGAAGGGUGAGUGGGUGGAUGAAUGGAUGGAUAGGUUGGUAGGUUAAUGUAUUCGUGGAUGGGUGAAUGGAUGGAUGGAUAGAUAGAUGGGAAGGUGGAUGGACAGAUGGAUGGAUGGAUAGAUAGAUGGACAGGUGGUUGGUGGAUAAAUGAGUGAAUGAUUAUGUCUCUUGCGGUCGCACUAGUGUGGAAUUCUCGGGUGUCAAGG
B14: ENSMUSG00000061578.1466|Ksr2 (ssRNA)
RNA: GGGAGUUCUACAGUCCGACGAUCGCUUCGAUAUCCGCAUGCUAUAUGAAUGAAUGGAUGAAUGGAUGGGUGAAUGGAUGGAUAGGUAUGUGAAUAAAUGGAUGGAUGGAUGGAUUGAUUUGUGAAUGAAUGGAUGAAUGGAUGGGUAGGUGGGUGGAUGCAUAGGCAAGUAGAUGAAUGAAUAUGUGGGUAGAAGGGUGAGUGGGUGGAUGAAUGGAUGGAUAGGUUGGUAGGUUAAUGUAUUCGUGGAUGGGUGAAUGGAUGGAUGGAUAGAUAGAUGGGAAGGUGGAUGGACAGAUGGAUGCUCUUGCGGUCGCACUAGUGUGGAAUUCUCGGGUGUCAAGG
B15: ENSMUSG00000061578.1477|Ksr2 (ssRNA)
RNA: GGGAGUUCUACAGUCCGACGAUCGCUUCGAUAUCCGCAUGCUAUGGAUUGAUUUGUGAAUGAAUGGAUGAAUGGAUGGGUAGGUGGGUGGAUGCAUAGGCAAGUAGAUGAAUGAAUAUGUGGGUAGAAGGGUGAGUGGGUGGAUGAAUGGAUGGAUAGGUUGGUAGGUUAAUGUAUUCGUGGAUGGGUGAAUGGAUGGAUGGAUAGAUAGAUGGGAAGGUGGAUGGACAGAUGGAUGGAUGGAUAGAUAGAUGGACAGGUGGUUGGUGGAUAAAUGAGUGAAUGAUUAUGUUGAUAGAUAUGUCUCUUGCGGUCGCACUAGUGUGGAAUUCUCGGGUGUCAAGG

In all, about 9,900 sequences were measured (“r (bound/input frequency ratio)”: median about 0.7, highest 2% from about 6.5 on). The entries come from a sample that favours the highest values as a whole.

For the experiment, the target named is TDP-43 (Homo sapiens, UniProt Q13148 1-414). Nature of the experiment: RNA Bind-n-Seq with designed 260-mer pool; 25 mM Tris-HCl, 150 mM KCl, 3 mM MgCl2, BSA (printed 500 mg/mL), 20 units/mL SUPERase IN; pH not stated; 500 nM RNA pool, 1 h, 4 C; TDP-43 5, 50, 500 nM; high values mean tight binding. As to conditions: protein: recombinant; tags: SBP (GST cleaved off with PreScission; pGEX-GST-SBP). A digest of the protocol: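 Recombinant SBP-tagged TDP-43 at 5, 50 or 500 nM was captured on streptavidin beads, then incubated 1 h at 4 °C with 500 nM of an in vitro-transcribed 260-nt 3′ UTR oligo pool in 25 mM Tris-HCl, 150 mM KCl, 3 mM MgCl2, BSA and SUPERase IN. Bound RNA was washed, eluted with biotin, reverse transcribed, PCR-amplified and sequenced. Binding is R, each oligo's mapped-read-normalized abundance in the bound sample divided by its abundance in input. Duplicates used two independent protein batches.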
Sequence of TDP-43 (Q13148 whole entry): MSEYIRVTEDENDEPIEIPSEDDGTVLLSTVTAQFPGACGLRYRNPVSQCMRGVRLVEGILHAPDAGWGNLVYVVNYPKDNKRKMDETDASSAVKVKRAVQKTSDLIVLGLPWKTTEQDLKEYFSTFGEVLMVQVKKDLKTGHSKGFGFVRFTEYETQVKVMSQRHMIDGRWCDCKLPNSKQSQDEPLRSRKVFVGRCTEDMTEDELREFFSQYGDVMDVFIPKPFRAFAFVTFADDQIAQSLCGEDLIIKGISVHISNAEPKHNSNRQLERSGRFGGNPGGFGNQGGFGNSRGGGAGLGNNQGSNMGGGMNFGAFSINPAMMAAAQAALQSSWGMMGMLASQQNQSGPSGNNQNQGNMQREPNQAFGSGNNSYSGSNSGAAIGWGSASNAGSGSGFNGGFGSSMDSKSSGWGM
Consider B1, for which the binding signal was 0.515 R (bound/input frequency ratio).
To B2 belongs 0.0963 R (bound/input frequency ratio); to B3, 1.23 R (bound/input frequency ratio).
Turning to B4, the binding signal was 9.68 R (bound/input frequency ratio).
To B5 belongs 6.72 R (bound/input frequency ratio); to B6, 5.09 R (bound/input frequency ratio); to B7, 5.83 R (bound/input frequency ratio).
As for B8, the binding signal is 3.46 R (bound/input frequency ratio).
Turning to B9, the binding signal is 4.62 R (bound/input frequency ratio).
As to B10, the binding signal was 14.4 R (bound/input frequency ratio).
To B11 belongs 6.33 R (bound/input frequency ratio); to B12, 5.59 R (bound/input frequency ratio).
As to B13, the binding signal was 8.8 R (bound/input frequency ratio).
Regarding B14, the binding signal was 5.78 R (bound/input frequency ratio).
In the case of B15 it was 5.58 R (bound/input frequency ratio).
